Laboratory results: PubChem BioAssay AID1159580 (chemical genetic matrix, 2015)
Values joined by “and” are separate entries in the source; they are usually repeats but may differ in a detail not shown here. Equal entries are not always repeated. Among all 5,500 compounds or so, about 2,000 (36%) were called active. Inconclusive results (about 18%) are left out. No stated cut-off is given here; in the data, active means normalized growth mostly below about 0.91 (no sharp cut-off); inconclusive means no clear call, values can overlap the other calls; inactive means mostly above about 0.92. Some of the results follow.

Experiment: chemical genetic growth profiling, strain panel (AID 1159580);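 further: tested at 20 µM; growth read once vehicle control cultures reached saturation at 30 °C; 1 = growth at the plate median or of vehicle wells; lower values mean less growth of the strain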
Details: S. cerevisiae deletion strains, growth OD

Measured: normalized growth

C#CC1(O)CCC2C3CCC4=CC(=O)CCC4(C)C3CCC21C (stereo unspecified)
inactive: locus YAL021C, strain ccr4, active compounds read low 0.973 | locus YAL026C, strain drs2, active compounds read low 0.982 | locus YAL030W, strain snc1, active compounds read low 0.995 | locus YBL061C, strain skt5, active compounds read low 0.96 | locus YBR009C, strain hhf1, active compounds read low 0.979 | locus YBR021W, strain FUR4, active compounds read low 0.985 | locus YBR023C, strain chs3, active compounds read low 0.981 | locus YBR171W, strain sec66, active compounds read low 0.981 | locus YBR229C, strain ROT2, active compounds read low 0.985 | locus YBR231C, strain swc5, active compounds read low 0.977 | locus YBR279W, strain paf1, active compounds read low 0.985 | locus YCL011C, strain gbp2, active compounds read low 0.994 | locus YCL016C, strain dcc1, active compounds read low 0.968 | locus YCL029C, strain bik1, active compounds read low 0.984 | locus YCL069W, strain vba3, active compounds read low 1 | locus YCR088W, strain abp1, active compounds read low 0.992 | locus YDL005C, strain med2, active compounds read low 0.976 | locus YDL035C, strain GPR1, active compounds read low 0.981 | locus YDL040C, strain nat1, active compounds read low 0.97 | locus YDL074C, strain BRE1, active compounds read low 1.01 | locus YDL101C, strain DUN1, active compounds read low 0.979 | locus YDL185W, strain tfp1, active compounds read low 0.981 | locus YDL192W, strain arf1, active compounds read low 0.98 | locus YDR001C, strain nth1, active compounds read low 0.977 | locus YDR069C, strain doa4, active compounds read low 0.933 | locus YDR101C, strain arx1, active compounds read low 1.02 | locus YDR159W, strain sac3, active compounds read low 0.937 | locus YDR162C, strain NBP2, active compounds read low 0.971 | locus YDR195W, strain ref2 0.975 | locus YDR297W, strain sur2, active compounds read low 0.98 | locus YDR318W, strain mcm21, active compounds read low 0.97 | locus YDR334W, strain swr1, active compounds read low 0.954 | locus YDR335W, strain msn5, active compounds read low 0.981 | locus YDR388W, active compounds read low 0.976 | locus YDR392W, strain spt3, active compounds read low 0.918 | locus YDR502C, strain sam2, active compounds read low 0.985 | locus YEL003W, strain gim4, active compounds read low 0.976 | locus YEL037C, strain rad23, active compounds read low 0.969 | locus YEL061C, strain CIN8 (second series), active compounds read low 0.965 | locus YEL061C, strain CIN8, active compounds read low 0.996 | locus YER015W, strain faa2, active compounds read low 0.992 | locus YER016W, strain bim1, active compounds read low 0.996 | locus YER110C, active compounds read low 0.968 | locus YER111C, strain swi4, active compounds read low 0.99 | locus YER155C, strain BEM2 (second series), active compounds read low 1.02 | locus YER155C, strain BEM2, active compounds read low 0.982 | locus YER167W, strain BCK2, active compounds read low 0.994 | locus YFR010W, strain ubp6, active compounds read low 0.995 | locus YGL078C, strain dbp3, active compounds read low 0.95 | locus YGL086W, strain mad1, active compounds read low 1.01 | locus YGL167C, strain pmr1, active compounds read low 0.976 | locus YGL173C, strain kem1, active compounds read low 0.986 | locus YGL227W, strain vid30, active compounds read low 0.983 | locus YGL240W, strain doc1, active compounds read low 0.987 | locus YGL248W, strain PDE1, active compounds read low 0.99 | locus YGL253W, strain hxk2, active compounds read low 0.978 | locus YGR135W, strain pre9, active compounds read low 0.947 | locus YGR252W, strain gcn5, active compounds read low 0.956 | locus YHR013C, strain ard1, active compounds read low 0.994 | locus YHR027C, strain rpn1, active compounds read low 0.948 | locus YHR030C, strain SLT2, active compounds read low 0.998 and 1 | locus YHR079C, strain IRE1 (second series), active compounds read low 0.983 | locus YHR079C, strain IRE1, active compounds read low 1 | locus YHR094C, strain hxt1, active compounds read low 0.968 | locus YHR129C, strain ARP1, active compounds read low 0.999 | locus YHR142W, strain chs7, active compounds read low 0.98 | locus YHR200W, strain rpn10, active compounds read low 0.986 | locus YIL066C, strain RNR3, active compounds read low 0.989 | locus YIL073C, strain SPO22, active compounds read low 0.933 | locus YIL125W, strain kgd1, active compounds read low 0.978 | locus YIR030C, strain dcg1, active compounds read low 0.984 | locus YJL092W, strain hpr5, active compounds read low 0.977 | locus YJL095W, strain BCK1 (second series), active compounds read low 0.981 | locus YJL095W, strain BCK1, active compounds read low 0.981 and 1.01 | locus YJL115W, strain asf1, active compounds read low 0.954 | locus YJL129C, strain trk1, active compounds read low 0.97 | locus YJL134W, strain LCB3, active compounds read low 0.983 | locus YJL154C, strain vps35, active compounds read low 0.972 | locus YJL164C, strain tpk1, active compounds read low 0.978 | locus YJL166W, strain qcr8, active compounds read low 0.983 | locus YJL168C, strain set2, active compounds read low 0.977 | locus YJL187C, strain SWE1 (second series), active compounds read low 1.01 | locus YJR043C, strain POL32, active compounds read low 1.03 | locus YJR066W, strain TOR1, active compounds read low 0.957 | locus YJR075W, strain HOC1, active compounds read low 1
active: locus YDR137W, strain rgp1, active compounds read low 1.19 [resistant]
